The values that follow come from PubChem BioAssay.

Test [1] in a line: PMA/ionomycin-induced NF-kB reporter inhibitors, Jurkat retest, confirmation, T-cell NF-kB inhibitor project, cell-based, luminescence, single concentration (AID 435020).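 Note: plate controls were PMA/ionomycin stimulated DMSO wells for no effect and unstimulated DMSO wells for full effect.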 The following applies: Jurkat NF-kB luciferase, 16 h, at 4 µM, stronger effect = higher value.
Test [2] can be described thus: inhibition of Brca1/Bard1 split-luciferase complementation, confirmation, counter-screen for Mdm2/MdmX interaction inhibitor project, luminescence, single concentration (AID 504668; call rule not given here). The following applies: Brca1/Bard1 bimolecular luciferase complementation counterscreen, at 8 µM, stronger effect = higher value. For orientation: A counterscreen serves to expose hits that act by an unwanted route or on another target.

The target of test [3] is COP9 signalosome complex subunit 5 (Homo sapiens) (UniProt Q92905). The experiment in a line: Csn5 deneddylation inhibitors, confirmation, biochemical, fluorescence polarization, single concentration, SCF-Nedd8OG substrate (AID 720654; in the data active = inhibition above about 50%;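 note: 0% = DMSO with enzyme and 100% = no enzyme wells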). The settings on record: Csn5 deneddylation of SCF-Nedd8OG, 90 min, at 16.6 µM, stronger effect = higher value. (Fluorescence polarisation rises when a labelled molecule tumbles more slowly, as on binding a larger partner.)

Test [4] concerns the target 72 kDa type IV collagenase (Homo sapiens) (UniProt P08253). Nature of the test: MMP-2 protease inhibition counter-screen, confirmation, counter-screen for CSN deneddylation inhibitor project, biochemical, fluorescence, single concentration (AID 720655;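 active = corrected plate-normalized z-score of 5 or more, or -5 or less, or inhibition of 15% or more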;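 note: plate controls were DMSO wells with enzyme for no effect and buffer wells lacking MMP-2 for full effect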). The settings on record: recombinant MMP-2, FRET substrate fluorescence, 60 min; at 16.6 µM.
In a further test the target is Prothrombin (Bos taurus) (UniProt P00735). Nature of the test: bovine thrombin inhibition counter-screen, confirmation, counter-screen for CSN deneddylation inhibitor project, biochemical, fluorescence polarization, single concentration (AID 720656;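 active = inhibition at or above a set limit, with a fluorescence interference ratio between 0.5 and a set maximum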). The following applies: bovine thrombin cleavage of Ub4-pepOG, at 16.6 µM, stronger effect = higher value.
A short description of test [5]: Peg3 promoter reporter inhibitors, retest, confirmation, cell-based, HeLa, luciferase reporter, single concentration (AID 602417;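 active = at 20 µM dose, 40% or more inhibition averaged across four replicates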). The settings on record: HeLa PEG-Prom luciferase reporter, luminescence, overnight; at 20 µM; stronger effect = higher value. A general note: In a reporter assay the amount or activity of a reporter protein is the signal.
A short description of test [6]: HIF-2a reporter inhibitor retest, confirmation, luminescence, 786-0 RCC cells (AID 651580;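 active = mean inhibition across four replicates of at least 40 percent at the single tested concentration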). The settings on record: HIF-2a luciferase reporter luminescence, overnight, at 18.8 µM, stronger effect = higher value.
Test [7] in a line: HIF-1a luciferase reporter signal reduction – MiaPaCa-2 cells, single concentration, counter-screen for HIF-2a inhibitor project, confirmation (AID 651589;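 active = mean inhibition of the reporter signal across four replicates at the single tested dose of 50% or more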). The following applies: MiaPaCa-2 HIF-1a luciferase reporter, desferoxamine, overnight; at 18.8 µM; stronger effect = higher value.
Test [8] addresses PEG-3 (UniProt Q6IN02). The experiment in a line: Peg3 promoter luciferase inhibitors, potency, dose response, cell-based, HeLa, CREF/GAPDH counter-screen panel (AID 624167). The settings on record: CREF/GAPDH counter-screens; HeLa PEG-Prom luciferase reporter, overnight, run 1, dose range 1, at 100 µM (top of the series) unless noted.
Test [9] concerns the target PEG-3 (UniProt Q6IN02). Described as above. The following applies: CREF/GAPDH counter-screens; HeLa PEG-Prom luciferase reporter, overnight, run 2, dose range 1, at 100 µM (top of the series) unless noted.
The subject of test [10] is Rat fibroblasts (CREF). Described as above. The following applies: CREF/GAPDH counter-screens; run 1, dose range 1, at 100 µM (top of the series).
Test [11] relates to Rat fibroblasts (CREF). The test is described as above. The following applies: CREF/GAPDH counter-screens; run 2, dose range 1, at 100 µM (top of the series).
In test [12] the target is Protein Mdm4 (Homo sapiens) + E3 ubiquitin-protein ligase Mdm2 (Homo sapiens) (UniProt O15151+Q00987). Nature of the test: retested Mdm2-MdmX interaction blockers, confirmation, cell-based, luminescence, single concentration, set 2 (AID 504601;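 active = mean inhibition of the luminescence signal across two replicates at or above 26 percent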). The settings on record: SaOS-2 split-luciferase Mdm2/MdmX complementation, at 8 µM, stronger effect = higher value.
Test [13] can be described thus: Apaf-1 inhibitors, single-dose retest, confirmation, biochemical, fluorescence, DEVD-Rh110, 20 µM (AID 504614;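 active = mean inhibition of at least 40% at 20 µM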;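 note: plate controls were DMSO wells for no effect and DEVD-CHO caspase inhibitor control wells for full effect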). The settings on record: reconstituted apoptosome, caspase-3 DEVD-Rh110 fluorescence; at 20 µM; stronger effect = higher value.
Test [14] is described as follows: Rh110 fluorescence interference by putative Apaf-1 inhibitors, confirmation, artefact control for Apaf-1 inhibitor project, biochemical, 20 µM (AID 504615;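 active = signal rise of 40% or more at 20 µM, treated as a fluorescence artifact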). The settings on record: quenched caspase reaction, at 20 µM, stronger effect = higher value.
In test [15] the target is Tumor necrosis factor receptor superfamily member 10B (Homo sapiens) (UniProt O14763). The experiment in a line: caspase-8 TRAIL sensitization, hit retest, confirmation, cell-based, NB7+caspase-8, with/without TRAIL, luminescence panel (AID 651596; in the data active = activity above about 50%). The following applies: NB7 neuroblastoma + caspase-8, TRAIL sensitization, luminescence viability, with TRAIL, mean of runs, at 10 µM, stronger effect = higher value.

Assay in test [16]: as above
The following applies: NB7 neuroblastoma + caspase-8, without TRAIL, luminescence viability, without TRAIL, mean of runs, at 10 µM.

Test [17] is described as follows: inhibitors of PAF-induced NF-kB signaling, retest, confirmation, cell-based, GFP fluorescence, single concentration (AID 602472; in the data active = inhibition above about 40%;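 note: stimulus PAF is a Pseudomonas aeruginosa filtrate and not platelet activating factor; plate controls were DMSO wells with stimulus for no effect and unstimulated DMSO wells for full effect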). The settings on record: KKLEB CF airway cells, overnight, at 5 µM, stronger effect = higher value.
A short description of test [18]: inhibitors of PAF-induced NFkB signaling in CF airway cells, dose response, cell-based, uHTS hits, panel, cytotoxicity readout (AID 624344). The following applies: CF bronchial epithelial cells, PAF-induced NFkB reporter inhibition, with PAF, run 1; at 79 µM (top of the series) unless noted.
Assay in test [19]: as above
The settings on record: CF bronchial epithelial cells, PAF-induced NFkB reporter inhibition, with PAF, run 2; at 79 µM (top of the series) unless noted.

The target of test [20] is Sentrin-specific protease 8 (Homo sapiens) (UniProt Q96LD8). Nature of the test: SENP8 protease inhibitors, retest, confirmation, biochemical, luminescence, single concentration (AID 488912;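 active = mean inhibition across replicates above about 50%, limit read from the data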). The following applies: Recombinant SENP8, Z-RLRGG-aminoluciferin luminescence, 60 min; at 12.5 µM; stronger effect = higher value.
Test [21] deals with Sentrin-specific protease 6 (Homo sapiens) (UniProt Q9GZR1). The experiment in a line: SENP6 protease inhibitors, confirmation, biochemical, luminescence, single concentration (AID 488915;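 active = mean inhibition above about 50% in the one-dose retest, limit read from the data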). The settings on record: recombinant SENP6, Z-RLRGG-aminoluciferin luminescence; at 12.5 µM; stronger effect = higher value.
Test [22] concerns the target Sentrin-specific protease 7 (Homo sapiens) (UniProt Q9BQF6). The experiment in a line: SENP7 protease inhibitors, retest, confirmation, biochemical, luminescence, single concentration (AID 488917;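 active = mean inhibition above about 50% in the one-dose retest, limit read from the data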). The settings on record: recombinant SENP7, Z-RLRGG-aminoluciferin luminescence, 40 min; at 12.5 µM; stronger effect = higher value.
Another test has as its target Caspase-3 (Homo sapiens) (UniProt P42574). The experiment in a line: caspase-3 protease inhibitors, confirmation, selectivity assay for SENP inhibitor project, biochemical, single concentration (AID 488918;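 active = mean inhibition above about 50%, limit read from the data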;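 note: plate controls were enzyme with DMSO for no effect and wells without caspase-3 for full effect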). The following applies: purified caspase-3, Z-DEVD-aminoluciferin luminescence, 60 min; at 12.5 µM; stronger effect = higher value.
A short description of test [23]: luciferase luminescence interference by compounds, confirmation, artefact control for SENP inhibitor project, biochemical, single concentration, SENP8 reaction pre-completed (AID 488919;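 active = mean inhibition above about 50% when retested at one dose, limit read from the data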;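 note: plate controls were DMSO wells with completed reaction for no effect and substrate without enzyme for full effect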). The settings on record: Pre-incubated SENP8/Z-RLRGG-aminoluciferin, at 12.5 µM, stronger effect = higher value.
A short description of test [24]: activators of apoptotic CHOP UPR arm, confirmation, cell-based, CHO-CHOP luciferase reporter, single concentration (AID 463112; in the data active = activation above about 33%;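 note: 0% = DMSO wells and 100% = tunicamycin 10 µg/mL wells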). The following applies: CHO-CHOP cells, CHOP-luciferase reporter luminescence; at 10 µM; stronger effect = higher value; percent of tunicamycin response, DMSO as zero.
In test [25] the target is Tumor necrosis factor receptor superfamily member 10B (Homo sapiens) (UniProt O14763). The experiment in a line: TRAIL sensitizers in caspase-8 expressing neuroblastoma cells, dose response, NB7 cells plus caspase-8, luminescence, panel (AID 652002). The following applies: NB7 neuroblastoma +caspase-8, TRAIL sensitization, luminescence viability, NB7+Caspase-8, with TRAIL, run 1; at 12.5 µM (top of the series).

For test [26] the target is unchanged. Described as above. The settings on record: NB7 neuroblastoma +caspase-8, TRAIL sensitization, luminescence viability, NB7+Caspase-8, with TRAIL, run 2; at 12.5 µM (top of the series).
Assay in test [27]: as above
The following applies: NB7 neuroblastoma +caspase-8, no TRAIL, compound-alone cytotoxicity counter-screen, luminescence viability, NB7+Caspase-8, run 1; at 12.5 µM (top of the series) unless noted.

Assay in test [28]: as above
The following applies: NB7 neuroblastoma +caspase-8, no TRAIL, compound-alone cytotoxicity counter-screen, luminescence viability, NB7+Caspase-8, run 2; at 12.5 µM (top of the series) unless noted.

The list shows a part of the results. The source made the active and inactive calls.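 Rule for the calls, unless noted: active = inhibition reaching about 45% at 4 µM in either replicate (limit read from the data); inactive = the rest.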

Tumor necrosis factor receptor superfamily member 10B (Homo sapiens), sequence (O14763 whole entry, looked up): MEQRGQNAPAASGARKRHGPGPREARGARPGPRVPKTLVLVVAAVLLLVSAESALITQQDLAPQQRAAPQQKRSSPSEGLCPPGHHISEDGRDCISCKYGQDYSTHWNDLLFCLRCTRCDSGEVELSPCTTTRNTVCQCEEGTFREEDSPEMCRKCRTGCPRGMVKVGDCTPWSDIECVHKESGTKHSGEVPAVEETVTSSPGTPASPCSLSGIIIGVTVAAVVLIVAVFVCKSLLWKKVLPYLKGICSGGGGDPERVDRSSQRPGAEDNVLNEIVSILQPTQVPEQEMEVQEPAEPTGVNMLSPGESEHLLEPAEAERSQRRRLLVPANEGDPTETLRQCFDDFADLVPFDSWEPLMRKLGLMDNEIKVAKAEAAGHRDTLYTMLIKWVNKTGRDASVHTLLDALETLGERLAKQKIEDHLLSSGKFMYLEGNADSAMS
PEG-3, sequence (Q6IN02 whole entry, looked up): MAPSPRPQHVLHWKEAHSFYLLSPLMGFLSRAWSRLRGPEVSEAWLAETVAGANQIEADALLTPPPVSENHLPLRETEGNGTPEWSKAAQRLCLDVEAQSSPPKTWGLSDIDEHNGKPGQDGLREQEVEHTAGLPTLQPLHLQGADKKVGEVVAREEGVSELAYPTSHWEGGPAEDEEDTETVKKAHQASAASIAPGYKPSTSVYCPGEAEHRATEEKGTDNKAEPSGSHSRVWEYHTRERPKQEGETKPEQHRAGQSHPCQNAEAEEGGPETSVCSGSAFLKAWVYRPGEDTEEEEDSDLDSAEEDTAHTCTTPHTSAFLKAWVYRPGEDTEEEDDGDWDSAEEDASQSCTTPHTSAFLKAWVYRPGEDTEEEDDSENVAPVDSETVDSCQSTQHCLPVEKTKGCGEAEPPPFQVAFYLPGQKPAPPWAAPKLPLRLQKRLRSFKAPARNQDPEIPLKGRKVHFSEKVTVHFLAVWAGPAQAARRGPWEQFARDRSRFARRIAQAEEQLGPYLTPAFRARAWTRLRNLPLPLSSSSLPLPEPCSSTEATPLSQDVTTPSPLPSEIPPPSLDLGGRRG
Prothrombin (Bos taurus), sequence (P00735 whole entry, looked up): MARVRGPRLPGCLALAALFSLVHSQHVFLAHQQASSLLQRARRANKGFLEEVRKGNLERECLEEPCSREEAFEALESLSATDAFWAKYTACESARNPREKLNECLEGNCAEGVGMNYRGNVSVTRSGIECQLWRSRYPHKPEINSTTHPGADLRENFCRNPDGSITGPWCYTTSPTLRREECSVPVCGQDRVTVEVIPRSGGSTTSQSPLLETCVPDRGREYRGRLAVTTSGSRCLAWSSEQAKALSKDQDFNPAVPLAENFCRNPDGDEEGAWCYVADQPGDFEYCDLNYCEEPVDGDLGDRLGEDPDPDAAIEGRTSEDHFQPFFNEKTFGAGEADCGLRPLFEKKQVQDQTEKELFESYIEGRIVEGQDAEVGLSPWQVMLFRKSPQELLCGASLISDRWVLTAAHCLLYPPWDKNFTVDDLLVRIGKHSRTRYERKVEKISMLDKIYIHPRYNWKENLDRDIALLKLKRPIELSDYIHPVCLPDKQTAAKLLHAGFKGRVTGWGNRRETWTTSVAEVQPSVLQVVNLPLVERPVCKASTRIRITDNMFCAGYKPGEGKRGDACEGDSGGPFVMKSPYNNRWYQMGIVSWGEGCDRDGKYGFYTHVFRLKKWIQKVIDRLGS
Sentrin-specific protease 6 (Homo sapiens), sequence (Q9GZR1 628-1112 limits assumed): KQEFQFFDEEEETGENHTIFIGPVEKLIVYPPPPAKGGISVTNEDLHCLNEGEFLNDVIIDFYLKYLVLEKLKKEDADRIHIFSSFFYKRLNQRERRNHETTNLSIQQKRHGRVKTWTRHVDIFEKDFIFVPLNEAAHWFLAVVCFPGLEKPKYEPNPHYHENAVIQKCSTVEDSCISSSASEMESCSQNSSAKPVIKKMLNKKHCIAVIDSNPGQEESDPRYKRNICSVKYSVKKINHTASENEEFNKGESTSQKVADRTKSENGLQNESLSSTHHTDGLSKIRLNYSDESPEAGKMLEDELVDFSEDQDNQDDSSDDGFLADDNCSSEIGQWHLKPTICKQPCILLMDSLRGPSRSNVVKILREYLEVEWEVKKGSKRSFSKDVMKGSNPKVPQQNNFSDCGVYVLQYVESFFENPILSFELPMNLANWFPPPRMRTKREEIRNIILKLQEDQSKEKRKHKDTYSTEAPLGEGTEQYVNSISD
Sentrin-specific protease 7 (Homo sapiens), sequence (Q9BQF6 706-1050 limits assumed): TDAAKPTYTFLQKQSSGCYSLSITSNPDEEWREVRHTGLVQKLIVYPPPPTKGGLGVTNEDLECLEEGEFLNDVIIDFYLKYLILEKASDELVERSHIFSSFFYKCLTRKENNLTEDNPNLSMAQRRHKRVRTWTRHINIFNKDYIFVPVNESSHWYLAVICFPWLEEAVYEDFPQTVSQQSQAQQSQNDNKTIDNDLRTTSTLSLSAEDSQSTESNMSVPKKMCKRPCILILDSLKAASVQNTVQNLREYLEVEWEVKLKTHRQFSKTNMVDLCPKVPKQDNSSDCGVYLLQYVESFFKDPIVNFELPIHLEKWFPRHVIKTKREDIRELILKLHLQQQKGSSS
COP9 signalosome complex subunit 5 (Homo sapiens), sequence (Q92905 whole entry, looked up, one chain of several): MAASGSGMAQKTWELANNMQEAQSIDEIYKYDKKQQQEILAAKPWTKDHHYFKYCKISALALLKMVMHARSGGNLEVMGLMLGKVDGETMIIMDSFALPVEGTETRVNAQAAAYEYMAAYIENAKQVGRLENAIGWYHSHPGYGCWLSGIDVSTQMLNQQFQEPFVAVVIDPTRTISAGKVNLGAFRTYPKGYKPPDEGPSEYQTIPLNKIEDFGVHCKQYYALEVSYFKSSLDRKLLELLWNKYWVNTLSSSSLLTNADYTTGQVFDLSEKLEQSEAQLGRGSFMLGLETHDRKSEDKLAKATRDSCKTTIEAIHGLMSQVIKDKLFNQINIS
Caspase-3 (Homo sapiens), sequence (P42574 28-227 limits assumed): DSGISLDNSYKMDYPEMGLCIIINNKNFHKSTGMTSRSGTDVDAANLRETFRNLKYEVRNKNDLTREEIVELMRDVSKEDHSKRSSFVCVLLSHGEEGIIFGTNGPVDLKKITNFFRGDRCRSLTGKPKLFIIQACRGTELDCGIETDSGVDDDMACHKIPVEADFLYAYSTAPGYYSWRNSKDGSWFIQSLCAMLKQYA
Sentrin-specific protease 8 (Homo sapiens), sequence (Q96LD8 whole entry, looked up): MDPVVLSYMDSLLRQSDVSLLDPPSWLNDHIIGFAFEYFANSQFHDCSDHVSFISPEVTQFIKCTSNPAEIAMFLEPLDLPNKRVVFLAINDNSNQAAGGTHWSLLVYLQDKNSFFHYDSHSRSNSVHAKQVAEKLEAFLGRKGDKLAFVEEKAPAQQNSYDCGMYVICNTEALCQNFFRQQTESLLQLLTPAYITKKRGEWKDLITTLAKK
72 kDa type IV collagenase (Homo sapiens), sequence (P08253 whole entry, looked up): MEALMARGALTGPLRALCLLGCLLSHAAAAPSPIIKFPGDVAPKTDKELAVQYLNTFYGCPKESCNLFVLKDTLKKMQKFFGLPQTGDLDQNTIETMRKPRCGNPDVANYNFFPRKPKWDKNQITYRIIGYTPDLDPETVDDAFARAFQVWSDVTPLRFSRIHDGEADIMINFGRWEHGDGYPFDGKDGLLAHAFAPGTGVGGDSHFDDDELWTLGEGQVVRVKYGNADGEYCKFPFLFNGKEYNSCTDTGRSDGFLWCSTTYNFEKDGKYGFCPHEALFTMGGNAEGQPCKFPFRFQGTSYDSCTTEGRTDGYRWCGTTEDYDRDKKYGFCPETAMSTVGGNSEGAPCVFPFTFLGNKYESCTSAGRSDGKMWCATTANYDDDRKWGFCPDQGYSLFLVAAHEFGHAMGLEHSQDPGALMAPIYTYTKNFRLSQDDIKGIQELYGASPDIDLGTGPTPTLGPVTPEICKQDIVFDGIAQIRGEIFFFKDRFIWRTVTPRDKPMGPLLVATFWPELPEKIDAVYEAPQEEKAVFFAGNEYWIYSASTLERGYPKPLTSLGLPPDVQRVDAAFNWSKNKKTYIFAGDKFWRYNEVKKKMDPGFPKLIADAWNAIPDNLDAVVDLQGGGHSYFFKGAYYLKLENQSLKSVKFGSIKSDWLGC
Protein Mdm4 (Homo sapiens) + E3 ubiquitin-protein ligase Mdm2 (Homo sapiens), sequence (O15151 whole entry, looked up): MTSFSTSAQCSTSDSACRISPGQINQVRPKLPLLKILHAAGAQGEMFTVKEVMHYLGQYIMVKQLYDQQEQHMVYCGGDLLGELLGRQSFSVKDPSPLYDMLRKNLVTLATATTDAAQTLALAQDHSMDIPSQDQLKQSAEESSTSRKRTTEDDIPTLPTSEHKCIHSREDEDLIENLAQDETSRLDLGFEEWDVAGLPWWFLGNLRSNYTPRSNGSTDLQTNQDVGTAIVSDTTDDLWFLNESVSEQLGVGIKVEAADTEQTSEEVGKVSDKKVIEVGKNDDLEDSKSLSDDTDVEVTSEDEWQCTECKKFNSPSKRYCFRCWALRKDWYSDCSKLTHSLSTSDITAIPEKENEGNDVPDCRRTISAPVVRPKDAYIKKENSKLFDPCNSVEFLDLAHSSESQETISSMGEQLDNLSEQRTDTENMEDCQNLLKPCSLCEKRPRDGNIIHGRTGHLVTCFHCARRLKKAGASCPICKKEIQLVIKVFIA
Protein Mdm4 (Homo sapiens) + E3 ubiquitin-protein ligase Mdm2 (Homo sapiens), sequence (Q00987 whole entry, looked up): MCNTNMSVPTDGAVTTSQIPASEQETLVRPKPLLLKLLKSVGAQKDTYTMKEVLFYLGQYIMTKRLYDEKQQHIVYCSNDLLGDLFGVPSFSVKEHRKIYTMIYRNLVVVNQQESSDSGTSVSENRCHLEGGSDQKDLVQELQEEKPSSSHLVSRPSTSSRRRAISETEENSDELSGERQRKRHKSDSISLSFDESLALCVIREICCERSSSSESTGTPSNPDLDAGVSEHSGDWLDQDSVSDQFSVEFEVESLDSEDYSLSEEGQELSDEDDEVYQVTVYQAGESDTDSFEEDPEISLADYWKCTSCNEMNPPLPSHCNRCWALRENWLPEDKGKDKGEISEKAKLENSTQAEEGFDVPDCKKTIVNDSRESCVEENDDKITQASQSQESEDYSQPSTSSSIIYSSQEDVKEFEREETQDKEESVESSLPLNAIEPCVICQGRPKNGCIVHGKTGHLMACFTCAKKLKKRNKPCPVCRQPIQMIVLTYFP

With `COc1cccc(/C=N/NC(=O)c2[nH]nc3c2CCc2ccccc2-3)c1O`, the inhibition (commonly the relative decrease from the control value, in per cent) in [1] was 39.9% (inactive); in test [2] it was 27% (active); in test [3] it was 20.6% (inactive); in test [4] it was 34.7% (active); with Prothrombin (Bos taurus), 30.2% (active).
For `CCN1/C(=C\c2ccc3ccccc3[n+]2CC)Sc2cc(C)ccc21` the same measures were 67.4% (active), 25% (active), 24% (inactive), -3.14% (inactive) and 43.3% (inactive).
Regarding `COc1ccc(Nc2ncnc3ccc(Br)cc23)c(OC)c1`, the inhibition in test [1] is 88.2% (active); in test [2] it was 24.3% (active); in test [5], 87.9% (active); in test [6], 91.3% (active); in [7] it was 102% (active); with PEG-3 [8], 88.3%. Moreover, the inhibition with PEG-3 [9] was 91.8%; in the test on Rat fibroblasts (CREF) [10] it was 44.4%; with Rat fibroblasts (CREF) [11] it was 38.7%.
For `NC(N)=N/N=C/c1ccc(OCc2ccc(Cl)cc2Cl)cc1`, the figures for the inhibition in test [1], in test [12] and in [13] were -12.9% (inactive), 102% (active) and 35.8% (inactive), respectively. In [14], the activation (fluorescence interference) was -0.23% (inactive). The activity in [15] stood at 58.8%; in test [16] it was 95.5%.
Consider `COc1ccc(C2=Nn3c(nnc3-c3ccccc3OC)SC2)cc1OC1CCCC1`, for which the inhibition was 58% (active) in [1], 98.4% (active) in test [17], 98.7% in [18] and 118% [at 39.5 µM] in test [19].
`CCc1ccc2oc(-c3ccc(N)cc3)nc2c1`: the inhibition was -126% (inactive) in test [1]; 94.5% (active) in [20]; 94.8% (active) in [21]; 100% (active) in test [22]; 84.1% (active) with Caspase-3 (Homo sapiens); 94.5% (active) in [23].
Consider `Clc1ccc2nc(CSc3ccccc3)cn2c1`, for which the inhibition in [1] is -58.5% (inactive); in [20], 53.7% (active); in test [21], 55.6% (active); in test [22], 86.6% (active); with Caspase-3 (Homo sapiens), 68.9% (active); in test [23], 70.8% (active).
In the case of `O=C(N/N=C\c1cc2c(cc1Cl)OCO2)c1ccc(Br)s1`, in [24], the activation is 50.2% (active).
Consider `Clc1cccc(Cl)c1OCCOCCNCc1ccccc1`, for which the inhibition is 86.6% (active) in test [1] and 33% (active) in test [2].
As for `Cc1cccc(CS(=O)(=O)c2ncc(Cl)c(C(=O)Nc3ccc(F)cc3)n2)c1`, the inhibition in test [5] is 95.7% (active); in the test with PEG-3 [8], 99.1%; with PEG-3 [9], 98.3%; with Rat fibroblasts (CREF) [10], 100%; in the test with Rat fibroblasts (CREF) [11] it was 96.3%.
For `CSc1nnc(NC(=O)c2nc(S(=O)(=O)Cc3ccc(C)cc3)ncc2Cl)s1`, the activity in test [15] is 74.5%; in test [16], 82.2%.
As for `O=C(CCl)Nc1cccc(CP(=O)(c2ccccc2)c2ccccc2)c1`, the values for the inhibition in [2] and in test [17] were 27.6% (active) and -20.6% (inactive), respectively.
Consider `COc1cc(NC(=O)c2cncc(-c3ccc(C#N)cc3)c2)cc(C(=O)Nc2cccc(C(F)(F)F)c2)c1`, for which the activity, % sensitization was -1.86% in [25], -1.47% in test [26], -11.8% in test [27] and -16.3% in [28].
